Residual activity data for 33 compounds are collected here from ChEMBL document CHEMBL2218924, “A broad activity screen in support of a chemogenomic map for kinase signalling research and drug discovery” (Biochem J, 2013).

Each structure is given as a SMILES string.

Sequence of Serine/threonine-protein kinase WNK2 (Homo sapiens) (Q9Y3S1 whole entry): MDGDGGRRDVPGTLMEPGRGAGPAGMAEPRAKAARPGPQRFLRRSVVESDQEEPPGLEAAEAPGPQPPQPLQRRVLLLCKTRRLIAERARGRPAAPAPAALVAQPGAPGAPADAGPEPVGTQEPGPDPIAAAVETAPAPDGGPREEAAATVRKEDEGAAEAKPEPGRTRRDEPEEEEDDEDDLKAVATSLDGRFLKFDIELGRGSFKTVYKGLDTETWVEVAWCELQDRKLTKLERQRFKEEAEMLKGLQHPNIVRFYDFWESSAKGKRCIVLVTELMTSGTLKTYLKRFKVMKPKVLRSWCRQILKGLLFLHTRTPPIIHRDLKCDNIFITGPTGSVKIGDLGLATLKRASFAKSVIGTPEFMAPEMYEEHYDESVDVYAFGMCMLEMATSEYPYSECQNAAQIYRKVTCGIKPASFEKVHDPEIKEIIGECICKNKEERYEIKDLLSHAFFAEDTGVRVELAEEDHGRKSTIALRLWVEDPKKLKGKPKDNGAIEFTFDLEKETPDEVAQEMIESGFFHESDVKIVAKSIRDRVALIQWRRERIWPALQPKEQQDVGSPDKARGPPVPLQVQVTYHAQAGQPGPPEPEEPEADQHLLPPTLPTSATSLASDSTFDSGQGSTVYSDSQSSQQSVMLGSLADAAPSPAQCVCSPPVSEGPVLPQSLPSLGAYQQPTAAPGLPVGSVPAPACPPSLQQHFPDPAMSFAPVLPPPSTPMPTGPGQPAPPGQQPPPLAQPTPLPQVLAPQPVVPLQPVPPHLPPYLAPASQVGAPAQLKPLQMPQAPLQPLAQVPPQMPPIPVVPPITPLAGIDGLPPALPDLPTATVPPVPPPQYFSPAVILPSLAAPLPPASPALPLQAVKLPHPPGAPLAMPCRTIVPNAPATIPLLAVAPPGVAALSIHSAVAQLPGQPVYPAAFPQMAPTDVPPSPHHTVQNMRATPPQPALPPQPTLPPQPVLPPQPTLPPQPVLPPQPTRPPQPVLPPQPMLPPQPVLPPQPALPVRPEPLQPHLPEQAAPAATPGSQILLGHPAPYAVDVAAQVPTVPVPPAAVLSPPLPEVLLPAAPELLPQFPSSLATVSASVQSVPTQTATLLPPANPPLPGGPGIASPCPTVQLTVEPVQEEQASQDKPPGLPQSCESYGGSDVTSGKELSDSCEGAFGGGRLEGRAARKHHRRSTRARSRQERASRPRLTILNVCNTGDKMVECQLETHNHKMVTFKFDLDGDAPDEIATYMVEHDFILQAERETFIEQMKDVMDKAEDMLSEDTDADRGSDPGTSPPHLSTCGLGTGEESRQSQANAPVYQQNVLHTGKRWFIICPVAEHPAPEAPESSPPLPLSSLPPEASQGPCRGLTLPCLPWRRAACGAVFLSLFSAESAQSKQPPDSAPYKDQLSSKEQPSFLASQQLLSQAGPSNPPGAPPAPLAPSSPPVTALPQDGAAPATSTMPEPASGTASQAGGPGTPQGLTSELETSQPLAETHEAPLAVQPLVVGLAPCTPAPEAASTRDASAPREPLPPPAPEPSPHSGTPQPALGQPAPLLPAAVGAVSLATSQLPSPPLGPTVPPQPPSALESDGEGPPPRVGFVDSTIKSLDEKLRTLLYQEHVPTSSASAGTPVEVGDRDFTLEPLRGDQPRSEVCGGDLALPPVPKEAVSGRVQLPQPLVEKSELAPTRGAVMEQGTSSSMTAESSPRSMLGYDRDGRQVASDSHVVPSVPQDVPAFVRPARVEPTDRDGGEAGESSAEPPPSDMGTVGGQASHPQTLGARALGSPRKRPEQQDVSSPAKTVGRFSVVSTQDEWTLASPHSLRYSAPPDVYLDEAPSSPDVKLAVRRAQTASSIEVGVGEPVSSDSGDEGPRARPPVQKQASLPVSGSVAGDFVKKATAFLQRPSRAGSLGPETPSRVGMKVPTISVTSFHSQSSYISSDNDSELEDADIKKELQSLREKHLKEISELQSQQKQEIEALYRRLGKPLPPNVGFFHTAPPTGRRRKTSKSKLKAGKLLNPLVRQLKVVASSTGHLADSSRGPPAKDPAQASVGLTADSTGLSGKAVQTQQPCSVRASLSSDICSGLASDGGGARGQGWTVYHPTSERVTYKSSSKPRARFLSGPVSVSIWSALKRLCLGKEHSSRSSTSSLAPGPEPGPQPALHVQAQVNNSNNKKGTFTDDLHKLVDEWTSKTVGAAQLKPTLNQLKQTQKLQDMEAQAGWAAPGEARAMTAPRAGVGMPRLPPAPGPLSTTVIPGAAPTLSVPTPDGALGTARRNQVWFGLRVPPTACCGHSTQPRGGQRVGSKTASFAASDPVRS

The first assay has as its target Serine/threonine-protein kinase WNK2 (Homo sapiens) (UniProt Q9Y3S1). As to conditions: at 10 µM; call rule not given here.
By residual activity is commonly meant the signal under treatment as a percentage of the control signal. Take `c1ccc(-c2n[nH]cc2-c2ccnc3ccccc23)nc1`: the residual activity worked out at 88%.
`Cn1nc2c3c(cccc31)C(=O)c1ccccc1-2`: the residual activity was 89%.
On the same count and under the same terms, then `COc1ccc(CNc2nc(N(CCO)CCO)nc3c2ncn3C(C)C)cc1`, with 86%; and `CO[C@@H]1[C@H](N(C)C(=O)c2ccccc2)C[C@H]2O[C@]1(C)n1c3ccccc3c3c4c(c5c6ccccc6n2c5c31)C(=O)NC4`, with 60%.
As to `C[C@@H](N)[C@H]1CC[C@H](C(=O)Nc2ccncc2)CC1`, the residual activity turned out to be 90%.
Same read-out and setting: then `Cc1cccc(-c2[nH]c(C(C)(C)C)nc2-c2ccc3c(c2)OCO3)n1`, with 84%; and `Cc1cc(Nc2nc(-c3ccccc3)nc3ccccc23)n[nH]1`, with 27%; and `O=C1Nc2ccc(Br)cc2/C1=C\c1cc2c([nH]1)CCCC2`, with 84%.
The same measure, in the same setting: with `Cc1cc2ncc(-c3ccccc3)nc2cc1C` the figure was 93%.
The same measure, in the same setting: then `CCN(CC)C(=O)c1ccc(Nc2nc(OCC3CCCCC3)c3nc[nH]c3n2)cc1`, with 48%; and `O=C1c2ccccc2-[n+]2ccc3c([nH]c4ccccc43)c21`, with 92%.
For the compound `Cc1ccc(S(=O)(=O)/C=C/C#N)cc1`, the residual activity turned out to be 95%.
As to `c1ccc2c(-c3ccncc3)c[nH]c2c1`, the residual activity was 75%.
Still for that read-out and setting: then `c1ccc(-c2n[nH]c3c2oc2ccccc23)cc1`, with 74%; and `CO[C@H]1C[C@@H]2CC[C@@H](C)[C@@](O)(O2)C(=O)C(=O)N2CCCC[C@H]2C(=O)O[C@H]([C@H](C)C[C@@H]2CC[C@@H](O)[C@H](OC)C2)CC(=O)[C@H](C)/C=C(\C)[C@@H](O)[C@@H](OC)C(=O)[C@H](C)C[C@H](C)/C=C/C=C/C=C/1C`, with 94%; and `Nc1cccc(-c2cc3c(Oc4cccc(O)c4)ncnc3[nH]2)c1`, with 40%.
In the case of `COc1ccc(S(=O)(=O)N(CCO)c2ccccc2CN(C)C/C=C/c2ccc(Cl)cc2)cc1`, the residual activity stood at 88%.
With `O=C1Nc2ccccc2/C1=C1/Nc2ccccc2/C1=N\OCCC(O)CO` (configuration not stated), the residual activity was 40%.
In the case of `COc1cc2ncnc(Nc3ccc(NC(=O)c4ccccc4)cc3)c2cc1OC`, the residual activity is 25%.
On to `Ic1cccc(CSc2nnc(-c3ccncc3)o2)c1`, for which the residual activity came out at 83%.
The same measure, in the same setting: with `O=C(Nc1cccc(Nc2cc(Nc3cccc(C(F)(F)F)c3)ncn2)c1)C1CC1` the figure was 81%; with `O=[N+]([O-])c1ccc(-c2nc(-c3ccc(F)cc3)c(-c3ccncc3)[nH]2)cc1`, 95%; with `N#CC(C#N)=C(N)/C(C#N)=C/c1ccc(O)cc1`, 83%.
Same read-out and setting: with `O=Nc1c(-c2c(O)[nH]c3ccccc23)[nH]c2ccccc12` the figure was 55%; with `CN(C)CCCn1cc(C2=C(c3c[nH]c4ccccc34)C(=O)NC2=O)c2ccccc21`, 86%.
With `O=C1Nc2cc(Br)ccc2/C1=C1/Nc2ccccc2/C1=N\O`, the residual activity was determined as 91%.
The same measure, in the same setting: then `COc1cc2ncc(-c3ccccc3)nc2cc1OC`, with 94%; and `O=C1NC(=O)/C(=C/c2ccc3c(c2)OC(F)(F)O3)S1`, with 85%.
For the compound `CC(=O)c1ccc(N2CCOCC2)cc1O`, the residual activity worked out at 94%.
As for `Nc1n[nH]c2nnc(-c3c(-c4ccccc4)nn4ccccc34)cc12`, the residual activity is 90%.
The same measure, in the same setting: then `Cn1cnc2cc3c(Nc4cccc(Br)c4)ncnc3cc21`, with 85%.

Another assay deals with Serine/threonine-protein kinase WNK3 (Homo sapiens) (UniProt Q9BYP7). As to conditions: at 1 µM.
Sequence of Serine/threonine-protein kinase WNK3 (Homo sapiens) (Q9BYP7 whole entry): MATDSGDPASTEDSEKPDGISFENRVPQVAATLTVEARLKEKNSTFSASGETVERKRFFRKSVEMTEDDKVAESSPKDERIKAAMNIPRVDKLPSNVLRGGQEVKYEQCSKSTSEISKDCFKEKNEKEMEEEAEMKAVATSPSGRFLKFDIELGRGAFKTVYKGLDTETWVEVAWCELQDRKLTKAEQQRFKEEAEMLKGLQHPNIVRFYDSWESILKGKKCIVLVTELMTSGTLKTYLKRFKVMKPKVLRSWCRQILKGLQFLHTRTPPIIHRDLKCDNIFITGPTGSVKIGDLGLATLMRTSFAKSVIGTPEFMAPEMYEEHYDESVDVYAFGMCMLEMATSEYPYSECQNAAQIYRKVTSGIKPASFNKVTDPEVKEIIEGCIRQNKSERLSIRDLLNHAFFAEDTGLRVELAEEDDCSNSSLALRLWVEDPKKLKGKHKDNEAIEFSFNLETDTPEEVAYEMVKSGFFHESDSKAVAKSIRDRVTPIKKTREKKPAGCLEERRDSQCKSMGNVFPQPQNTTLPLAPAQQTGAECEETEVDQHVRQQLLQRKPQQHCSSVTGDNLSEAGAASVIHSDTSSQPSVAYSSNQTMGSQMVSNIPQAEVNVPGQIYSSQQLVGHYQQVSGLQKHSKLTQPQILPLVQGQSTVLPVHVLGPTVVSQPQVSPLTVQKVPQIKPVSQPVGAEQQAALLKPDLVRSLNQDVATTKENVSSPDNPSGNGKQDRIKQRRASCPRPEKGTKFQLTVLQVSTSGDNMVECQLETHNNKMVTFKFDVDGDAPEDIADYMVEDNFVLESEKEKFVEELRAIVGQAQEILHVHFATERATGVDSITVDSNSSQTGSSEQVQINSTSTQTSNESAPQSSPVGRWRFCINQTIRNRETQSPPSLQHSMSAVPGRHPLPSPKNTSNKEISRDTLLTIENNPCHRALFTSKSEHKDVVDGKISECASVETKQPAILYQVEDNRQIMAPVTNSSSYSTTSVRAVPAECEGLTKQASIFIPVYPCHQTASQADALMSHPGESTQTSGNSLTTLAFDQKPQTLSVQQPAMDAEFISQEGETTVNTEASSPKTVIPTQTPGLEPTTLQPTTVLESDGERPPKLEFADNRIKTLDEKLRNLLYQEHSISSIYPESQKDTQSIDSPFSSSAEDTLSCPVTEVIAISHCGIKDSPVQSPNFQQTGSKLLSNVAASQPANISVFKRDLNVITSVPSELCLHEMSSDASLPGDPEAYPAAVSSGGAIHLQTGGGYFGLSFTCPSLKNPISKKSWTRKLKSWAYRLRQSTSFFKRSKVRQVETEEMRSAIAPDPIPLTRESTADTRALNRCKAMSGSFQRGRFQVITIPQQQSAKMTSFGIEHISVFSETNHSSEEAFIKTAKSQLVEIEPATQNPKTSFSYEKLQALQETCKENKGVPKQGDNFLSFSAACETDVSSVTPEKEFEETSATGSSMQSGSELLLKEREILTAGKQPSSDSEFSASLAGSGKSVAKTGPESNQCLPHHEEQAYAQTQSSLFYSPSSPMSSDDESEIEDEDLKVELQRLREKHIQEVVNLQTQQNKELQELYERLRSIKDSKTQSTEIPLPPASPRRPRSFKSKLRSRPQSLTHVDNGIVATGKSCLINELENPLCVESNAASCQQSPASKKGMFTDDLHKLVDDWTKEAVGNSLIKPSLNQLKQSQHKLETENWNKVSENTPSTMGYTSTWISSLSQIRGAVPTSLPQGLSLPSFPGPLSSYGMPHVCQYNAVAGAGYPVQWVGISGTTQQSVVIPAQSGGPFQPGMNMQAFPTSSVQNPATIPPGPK
In the case of `c1ccc(-c2n[nH]cc2-c2ccnc3ccccc23)nc1`, the residual activity was 97% (inactive).
Still for that read-out and setting: then `Cn1nc2c3c(cccc31)C(=O)c1ccccc1-2`, with 95% (inactive); and `COc1ccc(CNc2nc(N(CCO)CCO)nc3c2ncn3C(C)C)cc1`, with 97% (inactive); and `CO[C@@H]1[C@H](N(C)C(=O)c2ccccc2)C[C@H]2O[C@]1(C)n1c3ccccc3c3c4c(c5c6ccccc6n2c5c31)C(=O)NC4`, with 91% (inactive).
The same measure, in the same setting: with `C[C@@H](N)[C@H]1CC[C@H](C(=O)Nc2ccncc2)CC1` the figure was 106% (inactive).
Same read-out and setting: with `Cc1cccc(-c2[nH]c(C(C)(C)C)nc2-c2ccc3c(c2)OCO3)n1` the figure was 89% (inactive); with `Cc1cc(Nc2nc(-c3ccccc3)nc3ccccc23)n[nH]1`, 74% (inactive); with `O=C1Nc2ccc(Br)cc2/C1=C\c1cc2c([nH]1)CCCC2`, 118% (inactive).
On to `Cc1cc2ncc(-c3ccccc3)nc2cc1C`, for which the residual activity is 96% (inactive).
As for `O=C1c2ccccc2-[n+]2ccc3c([nH]c4ccccc43)c21`, the residual activity was 91% (inactive).
The same measure, in the same setting: with `Cc1ccc(S(=O)(=O)/C=C/C#N)cc1` the figure was 98% (inactive); with `c1ccc2c(-c3ccncc3)c[nH]c2c1`, 98% (inactive); with `CO[C@H]1C[C@@H]2CC[C@@H](C)[C@@](O)(O2)C(=O)C(=O)N2CCCC[C@H]2C(=O)O[C@H]([C@H](C)C[C@@H]2CC[C@@H](O)[C@H](OC)C2)CC(=O)[C@H](C)/C=C(\C)[C@@H](O)[C@@H](OC)C(=O)[C@H](C)C[C@H](C)/C=C/C=C/C=C/1C`, 107% (inactive).
On the same count and under the same terms, with `Nc1cccc(-c2cc3c(Oc4cccc(O)c4)ncnc3[nH]2)c1` the figure was 93% (inactive).
In the case of `COc1ccc(S(=O)(=O)N(CCO)c2ccccc2CN(C)C/C=C/c2ccc(Cl)cc2)cc1`, the residual activity was 100% (inactive).
The same measure, in the same setting: then `O=C1Nc2ccccc2/C1=C1/Nc2ccccc2/C1=N\OCCC(O)CO` (configuration not stated), with 76% (inactive); and `COc1cc2ncnc(Nc3ccc(NC(=O)c4ccccc4)cc3)c2cc1OC`, with 59% (inactive).
For the compound `N#Cc1cnc2cnc(NCc3cccnc3)cc2c1Nc1ccc(F)c(Cl)c1`, the residual activity was 97% (inactive).
For `Ic1cccc(CSc2nnc(-c3ccncc3)o2)c1`, the residual activity is 89% (inactive).
The same measure, in the same setting: with `O=C(Nc1cccc(Nc2cc(Nc3cccc(C(F)(F)F)c3)ncn2)c1)C1CC1` the figure was 95% (inactive); with `O=[N+]([O-])c1ccc(-c2nc(-c3ccc(F)cc3)c(-c3ccncc3)[nH]2)cc1`, 92% (inactive).
Take `N#CC(C#N)=C(N)/C(C#N)=C/c1ccc(O)cc1`: the residual activity was 96% (inactive).
`O=Nc1c(-c2c(O)[nH]c3ccccc23)[nH]c2ccccc12`: the residual activity is 89% (inactive).
Same read-out and setting: then `CN(C)CCCn1cc(C2=C(c3c[nH]c4ccccc34)C(=O)NC2=O)c2ccccc21`, with 121% (inactive); and `O=C1Nc2cc(Br)ccc2/C1=C1/Nc2ccccc2/C1=N\O`, with 93% (inactive).
Same read-out and setting: then `COc1cc2ncc(-c3ccccc3)nc2cc1OC`, with 126% (inactive); and `O=C1NC(=O)/C(=C/c2ccc3c(c2)OC(F)(F)O3)S1`, with 104% (inactive); and `CC(=O)c1ccc(N2CCOCC2)cc1O`, with 104% (inactive).
Still for that read-out and setting: with `Nc1n[nH]c2nnc(-c3c(-c4ccccc4)nn4ccccc34)cc12` the figure was 83% (inactive); with `Nc1nc(Nc2ccc(S(N)(=O)=O)cc2)nn1C(=S)Nc1c(F)cccc1F`, 77% (inactive); with `Cn1cnc2cc3c(Nc4cccc(Br)c4)ncnc3cc21`, 93% (inactive).
